Holding throughout (set-up): scale not given: direction of the effect not stated beside the values
Assay [1] has as its target Protein translocase subunit SecA (Escherichia coli (strain K12)) (UniProt P10408). Description: Assay to Identify E. coli SecA ATPase Inhibitors. The assay is classed as functional. The following applies: 30 µM.
Assay [2] has as its target T1, Ubiquitin-activating enzyme e1, putative (Leishmania donovani (strain BPK282A1)) (UniProt E9BSI1).
T1 sequence (whole entry): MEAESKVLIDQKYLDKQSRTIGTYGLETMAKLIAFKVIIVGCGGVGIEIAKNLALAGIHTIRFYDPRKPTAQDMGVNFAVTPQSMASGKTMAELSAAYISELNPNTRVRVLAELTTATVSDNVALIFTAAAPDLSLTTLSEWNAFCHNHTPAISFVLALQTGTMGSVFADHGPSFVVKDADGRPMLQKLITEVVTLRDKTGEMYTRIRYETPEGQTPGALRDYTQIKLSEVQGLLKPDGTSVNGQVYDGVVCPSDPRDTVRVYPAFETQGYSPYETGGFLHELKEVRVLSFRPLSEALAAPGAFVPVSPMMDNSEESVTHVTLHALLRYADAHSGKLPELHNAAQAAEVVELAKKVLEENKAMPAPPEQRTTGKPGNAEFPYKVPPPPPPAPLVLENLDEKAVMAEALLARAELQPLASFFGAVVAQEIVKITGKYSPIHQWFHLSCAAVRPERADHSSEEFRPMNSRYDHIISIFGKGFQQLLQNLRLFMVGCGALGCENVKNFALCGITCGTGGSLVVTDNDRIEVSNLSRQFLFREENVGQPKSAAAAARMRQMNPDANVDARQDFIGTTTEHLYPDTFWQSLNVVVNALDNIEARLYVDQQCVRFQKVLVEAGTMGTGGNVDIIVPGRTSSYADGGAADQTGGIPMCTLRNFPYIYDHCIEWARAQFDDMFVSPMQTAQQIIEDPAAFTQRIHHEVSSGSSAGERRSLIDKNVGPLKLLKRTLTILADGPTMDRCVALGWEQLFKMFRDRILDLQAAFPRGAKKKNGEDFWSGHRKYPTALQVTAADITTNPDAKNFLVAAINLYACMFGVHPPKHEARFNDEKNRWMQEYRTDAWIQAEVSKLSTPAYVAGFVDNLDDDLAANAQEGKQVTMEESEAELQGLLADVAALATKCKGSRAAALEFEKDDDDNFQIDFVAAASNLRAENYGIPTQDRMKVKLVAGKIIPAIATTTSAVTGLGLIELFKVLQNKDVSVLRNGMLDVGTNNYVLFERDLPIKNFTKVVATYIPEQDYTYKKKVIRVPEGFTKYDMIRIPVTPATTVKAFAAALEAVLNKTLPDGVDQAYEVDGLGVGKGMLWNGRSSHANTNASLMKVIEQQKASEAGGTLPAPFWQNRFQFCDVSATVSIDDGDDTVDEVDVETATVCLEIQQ
Description: Leishmania donovani Ubiquitin Activating Enzyme (LdE1). It counts as functional. The following applies: 30 µM.

The target in assay [3] is AMP-activated protein kinase, AMPK (Homo sapiens) (UniProt P54646+O43741+P54619+Q9UGJ0+Q9Y478+Q13131+Q9UGI9). Description: AMP-dependent Kinase enzyme assay. An in vitro enzyme assay that detects ADP turnover that is directly proportional to AMPK activity. This uses naive AMPK that is activated during the assay with MK-8722. The assay is classed as functional. The following applies: 30 µM.

Assay [4] deals with Sialic acid-binding Ig-like lectin 9 (Homo sapiens) (UniProt Q9Y336). Description: Hs-Siglec9 ALPHAscreen SOP 20170721. The following applies: 10 µM. Background: Bead proximity is the source of the signal in Alpha formats.
Sequence of Sialic acid-binding Ig-like lectin 9 (Homo sapiens) (Q9Y336 whole entry): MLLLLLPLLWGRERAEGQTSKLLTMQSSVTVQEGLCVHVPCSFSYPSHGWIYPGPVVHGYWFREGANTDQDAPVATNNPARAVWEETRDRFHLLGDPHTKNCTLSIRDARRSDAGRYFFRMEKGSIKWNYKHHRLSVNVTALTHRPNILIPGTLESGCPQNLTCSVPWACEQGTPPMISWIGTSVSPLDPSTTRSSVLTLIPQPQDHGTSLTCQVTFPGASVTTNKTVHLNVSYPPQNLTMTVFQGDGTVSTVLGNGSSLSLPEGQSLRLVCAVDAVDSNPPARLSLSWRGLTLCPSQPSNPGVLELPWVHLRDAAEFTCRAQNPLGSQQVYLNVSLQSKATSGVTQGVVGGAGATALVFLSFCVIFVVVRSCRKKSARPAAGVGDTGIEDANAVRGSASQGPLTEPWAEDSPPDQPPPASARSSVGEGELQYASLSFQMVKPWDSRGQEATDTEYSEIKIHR
For assay [5], the system named is Trypanosoma cruzi. Description: Trypanosoma cruzi phosphomannomutase and mannose-1-phosphate guanylyltransferase assay. The assay is classed as functional. The following applies: 10 µM.
For assay [6], the target named is T2, Arginase-2, mitochondrial (Homo sapiens) (UniProt P78540).
T2 sequence (whole entry): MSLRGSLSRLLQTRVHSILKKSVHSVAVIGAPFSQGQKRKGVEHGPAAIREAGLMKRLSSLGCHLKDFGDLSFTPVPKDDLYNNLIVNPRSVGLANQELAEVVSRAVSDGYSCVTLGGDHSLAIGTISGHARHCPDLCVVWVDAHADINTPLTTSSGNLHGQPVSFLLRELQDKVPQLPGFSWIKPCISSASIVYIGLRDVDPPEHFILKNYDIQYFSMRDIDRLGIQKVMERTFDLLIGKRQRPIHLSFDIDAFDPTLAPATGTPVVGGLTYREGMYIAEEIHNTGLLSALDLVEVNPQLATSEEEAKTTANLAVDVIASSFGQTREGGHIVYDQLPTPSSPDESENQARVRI
Description: in vitro enzyme assay to detect the production of urea directly proportional to the activity of Arginase II. Note: in the data most compounds retested in dose-response had high values. It counts as functional. The following applies: 33.3 µM.

Assay [7] deals with T3, Proteasome subunit beta (Trypanosoma cruzi) (UniProt O96673).
T3 sequence (whole entry): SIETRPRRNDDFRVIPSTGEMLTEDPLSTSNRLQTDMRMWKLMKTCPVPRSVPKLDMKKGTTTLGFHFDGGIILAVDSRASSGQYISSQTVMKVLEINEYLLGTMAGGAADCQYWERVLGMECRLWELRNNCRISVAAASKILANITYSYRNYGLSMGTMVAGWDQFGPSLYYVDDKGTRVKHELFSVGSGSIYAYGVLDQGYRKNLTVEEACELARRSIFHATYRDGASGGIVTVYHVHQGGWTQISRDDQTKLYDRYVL
Description: Trypanosoma cruzi proteasome chymotrypsin-like activity (TcProtChymo) assay. Note: in the data most compounds retested in dose-response had high values. The assay is classed as functional. The following applies: 9.37 µM.

The species named for assay [8] is Homo sapiens. Description: To identify inhibition of the IFN signalling (Jak-Stat) pathway via expression of an eGFP reporter gene under the control of an IFN-stimulated response element (ISRE) containing MxA promoter. The assay is classed as functional. The following applies: 30 µM.
The target in assay [9] is T4, Tyrosyl-tRNA synthetase, putative (Trypanosoma cruzi (strain CL Brener)) (UniProt Q4DSP6).
T4 sequence (whole entry): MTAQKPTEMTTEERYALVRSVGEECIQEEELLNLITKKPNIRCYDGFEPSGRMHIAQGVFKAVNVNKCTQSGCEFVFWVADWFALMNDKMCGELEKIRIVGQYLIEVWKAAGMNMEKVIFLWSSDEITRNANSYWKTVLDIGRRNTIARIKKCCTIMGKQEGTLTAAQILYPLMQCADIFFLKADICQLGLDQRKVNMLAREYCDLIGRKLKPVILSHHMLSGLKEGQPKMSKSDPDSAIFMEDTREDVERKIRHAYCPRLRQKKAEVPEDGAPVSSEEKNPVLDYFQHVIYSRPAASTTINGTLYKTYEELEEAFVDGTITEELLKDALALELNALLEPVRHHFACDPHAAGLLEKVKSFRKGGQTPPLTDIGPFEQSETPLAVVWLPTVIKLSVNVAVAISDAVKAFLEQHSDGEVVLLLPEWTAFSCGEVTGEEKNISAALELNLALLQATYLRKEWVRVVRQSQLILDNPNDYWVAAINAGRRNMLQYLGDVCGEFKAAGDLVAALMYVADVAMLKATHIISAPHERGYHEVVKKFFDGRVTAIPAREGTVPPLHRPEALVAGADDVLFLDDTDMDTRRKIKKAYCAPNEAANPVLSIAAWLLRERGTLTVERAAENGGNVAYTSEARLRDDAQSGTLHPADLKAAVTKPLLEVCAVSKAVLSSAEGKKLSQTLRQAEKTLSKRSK
Description: Trypanosoma cruzi tyrosyl tRNA synthetase (TcYRS) _High Tyrosine SOP. Note: in the data most compounds retested in dose-response had high values. The assay is classed as functional. The following applies: 30 µM.

Assay [10] concerns the target T4, Tyrosyl-tRNA synthetase, putative (Trypanosoma cruzi (strain CL Brener)). Description: Trypanosoma cruzi tyrosyl tRNA synthetase (TcYRS) SOP. The following applies: 30 µM. It counts as functional.
Assay [11] has as its target Chromo domain-containing protein 1 (Saccharomyces cerevisiae (strain ATCC 204508 / S288c) (Baker's yeast)) (UniProt P32657). Description: ScCHD-1 Enzyme Inhibition Assay. Note: in the data most compounds retested in dose-response had high values. It counts as functional. The following applies: 30 µM.

For some of these results: Measured potencies and affinities stand elsewhere.

Sequence of Protein translocase subunit SecA (Escherichia coli (strain K12)) (P10408 whole entry): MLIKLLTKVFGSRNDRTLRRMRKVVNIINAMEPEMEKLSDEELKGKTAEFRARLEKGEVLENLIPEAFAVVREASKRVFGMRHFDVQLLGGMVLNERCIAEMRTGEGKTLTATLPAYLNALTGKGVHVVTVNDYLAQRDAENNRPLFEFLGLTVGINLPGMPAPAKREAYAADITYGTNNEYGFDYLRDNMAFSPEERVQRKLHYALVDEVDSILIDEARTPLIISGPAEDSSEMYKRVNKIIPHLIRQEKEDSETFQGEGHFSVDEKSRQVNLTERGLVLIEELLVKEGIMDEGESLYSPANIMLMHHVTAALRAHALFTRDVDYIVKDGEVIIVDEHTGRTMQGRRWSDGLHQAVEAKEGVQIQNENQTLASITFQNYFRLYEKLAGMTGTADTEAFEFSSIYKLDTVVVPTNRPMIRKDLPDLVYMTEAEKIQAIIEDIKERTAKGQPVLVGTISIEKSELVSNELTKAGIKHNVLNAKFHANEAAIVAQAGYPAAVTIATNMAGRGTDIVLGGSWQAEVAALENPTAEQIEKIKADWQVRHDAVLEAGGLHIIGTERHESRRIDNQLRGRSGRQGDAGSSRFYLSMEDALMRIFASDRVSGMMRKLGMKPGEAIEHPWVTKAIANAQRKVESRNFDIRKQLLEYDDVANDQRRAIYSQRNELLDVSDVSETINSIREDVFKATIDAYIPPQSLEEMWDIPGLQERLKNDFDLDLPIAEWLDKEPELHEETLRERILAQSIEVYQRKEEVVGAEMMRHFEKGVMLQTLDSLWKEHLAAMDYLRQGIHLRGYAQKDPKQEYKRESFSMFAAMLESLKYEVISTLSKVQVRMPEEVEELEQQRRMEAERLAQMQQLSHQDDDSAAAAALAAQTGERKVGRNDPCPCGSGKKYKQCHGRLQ
Sequence of Chromo domain-containing protein 1 (Saccharomyces cerevisiae (strain ATCC 204508 / S288c) (Baker's yeast)) (P32657 whole entry, the tested form may be a part): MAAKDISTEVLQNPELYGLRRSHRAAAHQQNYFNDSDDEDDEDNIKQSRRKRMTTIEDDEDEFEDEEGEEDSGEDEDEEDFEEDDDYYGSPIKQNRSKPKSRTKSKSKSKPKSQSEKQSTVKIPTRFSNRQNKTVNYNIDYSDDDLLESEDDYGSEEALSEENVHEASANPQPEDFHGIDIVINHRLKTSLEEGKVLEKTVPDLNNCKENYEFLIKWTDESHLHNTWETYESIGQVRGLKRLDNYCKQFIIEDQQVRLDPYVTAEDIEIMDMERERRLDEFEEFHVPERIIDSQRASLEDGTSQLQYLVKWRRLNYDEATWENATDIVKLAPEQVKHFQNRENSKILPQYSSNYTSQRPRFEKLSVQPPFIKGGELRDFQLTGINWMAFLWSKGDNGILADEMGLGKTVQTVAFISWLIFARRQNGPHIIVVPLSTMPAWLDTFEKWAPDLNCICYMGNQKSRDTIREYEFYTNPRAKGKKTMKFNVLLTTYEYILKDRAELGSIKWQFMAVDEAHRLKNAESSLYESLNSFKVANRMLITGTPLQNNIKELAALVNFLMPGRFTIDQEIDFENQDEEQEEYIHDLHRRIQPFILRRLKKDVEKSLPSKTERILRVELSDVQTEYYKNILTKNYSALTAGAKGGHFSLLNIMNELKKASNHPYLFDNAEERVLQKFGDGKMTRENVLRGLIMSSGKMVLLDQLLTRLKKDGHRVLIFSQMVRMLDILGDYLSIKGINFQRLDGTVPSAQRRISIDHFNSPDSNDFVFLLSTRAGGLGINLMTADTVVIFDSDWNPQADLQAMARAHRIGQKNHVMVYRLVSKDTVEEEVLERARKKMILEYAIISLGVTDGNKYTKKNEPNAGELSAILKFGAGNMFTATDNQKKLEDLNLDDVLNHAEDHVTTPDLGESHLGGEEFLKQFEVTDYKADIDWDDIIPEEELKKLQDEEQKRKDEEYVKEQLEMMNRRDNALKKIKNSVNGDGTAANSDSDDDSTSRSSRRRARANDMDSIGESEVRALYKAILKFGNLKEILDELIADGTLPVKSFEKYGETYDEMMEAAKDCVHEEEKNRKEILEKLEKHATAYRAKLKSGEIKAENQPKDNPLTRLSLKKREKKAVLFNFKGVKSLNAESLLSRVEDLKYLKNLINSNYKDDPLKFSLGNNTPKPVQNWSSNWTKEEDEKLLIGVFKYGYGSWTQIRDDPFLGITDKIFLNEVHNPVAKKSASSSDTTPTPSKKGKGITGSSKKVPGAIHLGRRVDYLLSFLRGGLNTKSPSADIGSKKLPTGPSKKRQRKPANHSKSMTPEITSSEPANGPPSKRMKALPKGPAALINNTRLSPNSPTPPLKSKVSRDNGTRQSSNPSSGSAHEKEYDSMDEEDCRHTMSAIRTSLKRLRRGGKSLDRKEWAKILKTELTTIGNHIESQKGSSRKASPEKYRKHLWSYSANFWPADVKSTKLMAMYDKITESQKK

`O=S1(=O)C[C@@H]2[C@H](C1)N(Cc1ncc[nH]1)CCN2CC1CC1`: the Percent Effect in assay [1] was -2.38%; in [2], 0%; in [3], -1.5%; in assay [4] it was -1.31%; in [5], -3.28%; in assay [6], 1.43%. The Percent Effect was 3.45% in assay [7]; 1.15% in assay [8]; 5.82% in assay [9]; 14.6% in assay [10]; -2.92% in [11].
With `Cc1nc2ccccc2c(=O)n1CCC(=O)N1CCSCC1`, the Percent Effect in assay [1] is -6.49%; in assay [2], 13.2%; in [3], 14.1%; in [4], 6.54%; in assay [5] it was 3.19%; in assay [6], 0%. In addition, the Percent Effect in assay [7] was 6.85%; in [8], 4.99%; in assay [9], 6.37%; in [10], 17.1%; in [11], -13.3%.
As to `CNC(=O)CCc1cc(C)nc(C2CCCN2)c1` (stereo not drawn), the Percent Effect in assay [1] was -6.62%; in [2], 14.9%; in assay [3], 6.02%; in assay [4] it was 1.63%; in [5], 2.17%; in assay [6], -3.02%. The Percent Effect is 6.08% in assay [7]; -9.75% in [8]; 2.15% in assay [9]; 11.7% in assay [10]; -23.7% in assay [11].
`O=C(c1cscn1)N1C[C@@H]2C[C@@H](c3nnc(C4CC4)o3)O[C@@H]2C1`: the Percent Effect in [1] is 1.55%; in [2], 7.79%; in [3], 2.51%; in [4] it was -3.79%; in assay [5], -10.2%; in [6], 22.6%. The Percent Effect was 10.4% in assay [7]; 7.19% in assay [8]; -1.06% in [9]; 6.41% in assay [10]; -7.72% in assay [11].
Turning to `Cc1ccc(NC2CCN(C(=O)CN(C)C3CC3)CC2)nn1`, the Percent Effect is -4.6% in assay [1]; -6.33% in assay [2]; -0.261% in assay [3]; 16.3% in assay [4]; -3.79% in assay [5]; 0.645% in assay [6]. The Percent Effect was 6.69% in assay [7]; -12.3% in assay [8]; 4.17% in assay [9]; 7.59% in assay [10]; -6.68% in assay [11].
Take `CO[C@H]1CCN(c2ccc(C)nn2)[C@H]1Cc1cnn(C)c1`: the Percent Effect in [1] was -5.98%; in assay [2] it was 2.7%; in assay [3], -6.04%; in [4], 1.75%; in [5] it was 0.977%; in assay [6] it was 0.417%. Besides, the Percent Effect is 14.4% in assay [7]; -17.9% in [8]; 9.9% in assay [9]; 11% in assay [10]; -6.2% in assay [11].
Consider `CCNc1cc2c(nn1)CCN(C(=O)c1ccnc(N(C)C)c1)C2`, for which the Percent Effect in [1] was -2.5%; in assay [2], 5.26%; in assay [3] it was -29.5%; in assay [4] it was 4.93%; in assay [5], 9.21%; in assay [6], 4.98%. Moreover, the Percent Effect in [7] was 5.01%; in assay [8], -24.9%; in assay [9], 4.41%; in assay [10], 4.88%; in [11], -5.51%.
`CC(C)C(=O)NCCNc1nccc(-c2cc(C(=O)O)ccn2)n1`: the Percent Effect was -4.2% in assay [1]; 19.2% in assay [2]; -3.6% in [3]; 15% in assay [4]; 2.74% in assay [5]; 6.82% in [6]. For the same compound, the Percent Effect was 13.1% in assay [7]; 2.74% in [8]; 9.68% in [9]; 20% in assay [10]; -5.35% in assay [11].

These data come from ChEMBL document CHEMBL3988442, “University of Dundee, Small-Polar-MMV Screening Library” (2021).
